Assay outcomes (PubChem BioAssay)
GDH-TPI inh – GDH-TPI coupling enzyme inhibitors, primary screen, artefact control for M. tuberculosis FBA inhibitor project, biochemical, absorbance, full deck. inhibition, % at 4.8 µM. AID 588335, 2011. GDH-TPI coupled enzyme counterscreen, NADH absorbance. hit rate 1.2% among 360,000; in the data active = inhibition above about 30%;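 note: 0% = DMSO wells and 100% = wells lacking the enzyme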
Rv3671c inh – Rv3671c serine protease inhibitors, primary screen, biochemical, fluorescence polarization, M. tuberculosis H37Rv; P9WHR9; inhibition, % at 5.96 µM; hit rate 0.048% among 320,000; in the data active = inhibition above about 38%;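 note: extracellular domain of Rv3671c used as enzyme; 0% = enzyme with DMSO and 100% = no enzyme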
Target sequence (P9WHR9 whole entry, looked up, the tested form may be a part): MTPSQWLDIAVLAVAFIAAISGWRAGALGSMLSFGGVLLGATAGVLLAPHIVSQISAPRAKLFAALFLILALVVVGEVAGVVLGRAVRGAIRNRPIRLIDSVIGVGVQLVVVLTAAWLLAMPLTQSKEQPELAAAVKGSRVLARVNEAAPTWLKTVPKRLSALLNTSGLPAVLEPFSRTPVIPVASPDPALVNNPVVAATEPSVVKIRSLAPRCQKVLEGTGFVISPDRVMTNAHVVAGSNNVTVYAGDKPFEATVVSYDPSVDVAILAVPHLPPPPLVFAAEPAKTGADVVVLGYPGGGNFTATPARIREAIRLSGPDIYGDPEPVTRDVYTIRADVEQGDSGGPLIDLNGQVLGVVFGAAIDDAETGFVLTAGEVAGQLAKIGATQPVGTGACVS
FadD28 binding – inhibitors of FadD28 bisubstrate probe binding, primary screen, biochemical, fluorescence polarization, single point | Mycobacterium tuberculosis FadD28 fatty-acid-AMP ligase | AID 588549, 2011 | hit rate 0.22% among 360,000 | inhibition, % at 12.5 µM; in the data active = inhibition above about 8.5%, passing the limit was not always enough
Mtb FBA inh – Mtb FBA enzyme inhibitors, primary screen, biochemical, fluorescence, strain H37Rv; Fructose-bisphosphate aldolase (Mycobacterium tuberculosis (strain ATCC 25618 / H37Rv)), …; purified M. tuberculosis FBA, fluorescence read-out; hit rate 2.3% among 360,000; inhibition, % at 1 µM; in the data active = inhibition above about 27%;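 note: 0% = vehicle and 100% = reference inhibitor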
BioA inh – M. tuberculosis BioA enzyme inhibitors, primary screen, biochemical, plate reader, single point, HTS; 7,8-diaminopelargonic acid synthase BioA (Mycobacterium tuberculosis); purified M. tuberculosis BioA enzyme; inhibition, % at 9.99 µM; hit rate 0.096% among 360,000; AID 602481, 2012; in the data active = inhibition above about 40%
* hit, by the source's call; · = no result shown; + = active, no number. Compounds with a hit are over-represented: about 3% of the library has one in this group of screens.

SMILES	GDH-TPI inh	Rv3671c inh	FadD28 binding	Mtb FBA inh	BioA inh
COC(=O)Cc1c(C)c2ccc(OC(=O)c3ccco3)cc2oc1=O	17	0	0	+	1
O=S1(=O)CCN2C=C(Cl)C=C(Cl)C2=N1	8	6	1	140*	0
CN(/C=C/C(=O)C(F)(F)F)Cc1ccccc1	32*	-6	-1	-1	-3
C[C@H]1CN([C@@H](C)CO)C(=O)Cc2cc(NC(=O)c3ccncc3)ccc2O[C@H]1CN(C)C(=O)Nc1ccc(C(F)(F)F)cc1	·	·	·	·	1
Cc1ccc2sc(-c3ccc(NC(=O)/C=C\C(=O)O)cc3)nc2c1	22	·	-3	+	3
Cc1cccc(C)c1-n1cccc1/C=C1/C(=N)N2C(=NC1=O)SN=C2S(C)(=O)=O	32*	-25	-6	-4	·
COCCOC(=O)c1c(N)n(Cc2ccc(OC)cc2)c2nc3ccccc3nc12	12	3	-8	171*	2
C[C@H]1CN([C@@H](C)CO)S(=O)(=O)c2ccc(C#CC3CC3)cc2O[C@H]1CN(C)CC1CCOCC1	·	·	·	·	-1
Cc1csc(NC(=O)CSc2nnc(NC(=O)NC(C)(C)C)s2)n1	16	-4	12*	-4	-1
COc1ccccc1-c1ccc2c(c1)O[C@@H](CN(C)C(=O)c1cccnc1)[C@@H](C)CN([C@@H](C)CO)S2(=O)=O	·	·	·	·	3
O=C(C[C@@H]1CC[C@H](NC(=O)CCN2CCCCC2)[C@H](CO)O1)NCc1ccc(Cl)c(Cl)c1	·	·	·	·	0
O=C1NC(=S)N/C1=C\c1ccccc1OCc1ccc(C(=O)O)cc1	42*	-2	-2	0	0
CC1(C)CC(=O)C=C(c2ccc3c(c2)OCO3)C1	33*	-1	-1	4	-1
CCCC(=O)Nc1ccc2c(c1)C(=O)N(C)C[C@H](OC)[C@@H](C)CN(C(C)=O)[C@@H](C)CO2	·	·	·	·	2
Cc1ccn2cc(-c3ccc(NC(=O)c4ccco4)cc3)nc2c1	33*	2	-4	0	0
O=C(C[C@H]1CC[C@H]2[C@@H](COC[C@H](O)CN2C(=O)C2CCOCC2)O1)NCc1ccncc1	·	·	·	·	0
Cc1cc(/C=C(\C#N)C(=O)OCC(=O)Nc2ccc(OC(F)F)cc2)c(C)n1CC(C)C	31*	-81	-1	0	5
CCCC(=O)Nc1nnc(SCC(=O)Nc2ccc3c(c2)OCO3)s1	4	-8	0	1	·
CC1(C)CC(N2CCN(Cc3ccccc3)CC2)=CC(=[N+]2CCCCC2)C1	64*	-1	-2	0	0
COc1ccc(/C=C/C(=O)Nc2c(C(=O)O)[nH]c3ccccc23)cc1OC	31*	1	0	1	1
CCCOc1ncnc2c1[nH]c1ccc(OC)cc12	5	-11	1	18	·
Clc1ccc2nc(-c3ccco3)c(Cc3ccccc3)n2c1	·	·	-4	3	0
O=C(C[C@@H]1C=C[C@H](NC(=O)Nc2ccc3c(c2)OCO3)[C@H](CO)O1)NCc1ccc(Cl)cc1	·	·	·	·	2
CO[C@H]1CN(C)C(=O)c2cc(NC(=O)C3CCCCC3)ccc2OC[C@H](C)N(C)C[C@@H]1C	·	·	·	·	-4
COc1ccc2c(CN3CCOCC3)cc(=O)oc2c1	·	·	-2	2	1
SMILES	GDH-TPI inh	Rv3671c inh	FadD28 binding	Mtb FBA inh	BioA inh
O=C(C[C@H]1C[C@H]2c3cc(NC(=O)C4CCOCC4)ccc3O[C@H]2[C@@H](CO)O1)NCc1cc(F)ccc1F	·	·	·	·	0
CCOC(=O)c1sc(NC(=O)CSc2ccccn2)c(C#N)c1C	5	-2	-1	2	0
C[C@@H]1CN([C@@H](C)CO)C(=O)c2cc(NC(=O)Nc3ccc4c(c3)OCO4)ccc2O[C@@H](C)CCCCO[C@H]1CN(C)C(=O)c1ccccc1	·	·	·	·	0
C[C@H](CO)N1C[C@H](C)[C@H](CN(C)CC2CCOCC2)Oc2cc(C3=CCCC3)ccc2S1(=O)=O	·	·	·	·	-1
O=C(N/N=C/c1ccc([N+](=O)[O-])cc1)c1ccc2nc[nH]c2c1	37*	-7	-2	-3	3
COc1ccc(-c2ccnc3c(Br)c(C)nn23)cc1	6	2	-4	-2	-1
CCc1ccccc1NC(=O)CN(C)C(=O)CSc1nnc(Nc2cccc(C)c2C)s1	6	-6	29*	5	-1
CC1(C)CC(N2CCCC2)=CC(=[N+]2CCCCC2)C1	29	-9	-5	-2	0
O=C(N/N=C/c1ccco1)/C(=C/c1cccc([N+](=O)[O-])c1)NC(=O)c1ccccc1	28	-6	-1	-4	·
COc1ccc(N2CCN(CCNC(=O)c3c(C)cc(=O)oc3C)CC2)cc1	40*	0	0	2	-4
CNC(=O)c1[nH]nc2c1CCc1ccccc1-2	5	-10	-3	4	·
CCCN1C2=C(C(=O)CC(C)(C)C2)C(c2ccc(F)cc2)C2=C1c1ccccc1C2=O (stereo unspecified)	2	-6	0	1	12
CCOc1ccc(-n2c([S-])c(C(=O)Nc3ccc(S(=O)(=O)N4CCOCC4)cc3)[n+]3cc(C(N)=O)ccc23)cc1	39*	-20	-3	10	·
O=C(N/N=C/c1ccsc1)c1ccccn1	8	7	-1	6	-2
Cc1sc(-n2c(C)cc(/C=C3\SC(=S)NC3=O)c2C)c(C#N)c1C	21	-10	17*	-9	-1
COc1ccc(C(=O)Nc2nnc(S(=O)(=O)N3CCCCCC3)s2)cc1OC	47*	-12	0	4	-1
O=S(=O)(c1ccc(Nc2ccc(-c3ccc4c(c3)OCCO4)nn2)cc1)N1CCCC1	34*	-64	11*	1	0
CCN(CC)c1ccc(/C=N/NC(=O)c2cccc(S(=O)(=O)N3CCOCC3)c2)c(O)c1	18	25	-3	-8	-2
Cc1c(-c2ccccc2)c(=O)oc2cc(O)ccc12	11	1	-3	+	·
CN(C)CC#Cc1ccc([C@@H]2[C@@H](CO)N3CCCCN(C(=O)C4CCC4)C[C@@H]23)cc1	·	·	·	·	-1
Oc1ccc(C=NNc2ccccn2)c(O)c1	41*	·	0	-1	·
COC(=O)c1c(C)[nH]c(/C=N/Nc2ccccc2)c1C	8	2	0	2	0
Cc1noc(C)c1NC(=O)N(C)C[C@H]1Oc2c(NS(=O)(=O)c3cccs3)cccc2C(=O)N([C@@H](C)CO)C[C@H]1C	·	·	·	·	-4
COc1cc(NC(=O)COc2ccccc2Cl)ccc1NC(=O)c1cccs1	12	-11	-2	-1	0
CCN(C(C)=O)c1cnc(C=NNC(N)=S)c2ccccc12	34*	·	-2	2	·
